Structures are written as SMILES. Inconclusive results are not listed. Active and inactive are the calls of the source. Unless noted, calls come from the whole dose curve; as a rule, active = well fitted curve in the direction sought with a large enough effect; inconclusive = small, poorly fitted or top-dose-only effect, or another doubt; inactive = no such curve, though single readings can be large; an effect the other way counts as inactive or inconclusive.

Test [1] has as its target Glucocorticoid receptor (Homo sapiens) (UniProt P04150). The test can be described thus: qHTS assay for small molecule agonists of glucocorticoid receptor signaling (AID 588532; active = well fitted curve in the direction sought with a large enough effect in the signal ratio, with a control signal flat; the % refers to the signal ratio;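 note: 100% = dexamethasone at 0.1 µM and 0% = DMSO only wells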). The following applies: HeLa MMTV-bla, beta-lactamase ratio, agonist, 18 h; stronger effect = higher value; percent of dexamethasone control, DMSO zero. The method, boiled down:
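Titration series, up to 92 uM, applied to GRE-bla HeLa cells for 18 h at 37 C. Detection by CCF4 FRET substrate after 2 h at RT.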
Background: qHTS replaces the single test concentration by a dilution series.

Test [2] is described as follows: qHTS assay for small molecule antagonists of peroxisome proliferator-activated receptor delta signaling (AID 588535; active = well fitted inhibition curve with a large enough effect in the signal ratio, with a control signal flat, not every such curve was filed as active; the % refers to the signal ratio;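 for max response: cells co-treated with a PPAR-delta agonist as stimulator during compound exposure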). The following applies: HEK293T PPARd-UAS-bla, beta-lactamase FRET ratio, 18 h; 460 nm channel. The method, boiled down:
(§1)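 Reporter: UAS-bla under PPAR-delta response element, HEK293T host. Medium: 2% charcoal/dextran FBS. Dosing: titration, 18 hrs, 37 C. Detection: CCF4, 2 hrs RT, 405 ex/460 and 530 em.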

Test [3] deals with Peroxisome proliferator-activated receptor delta (Homo sapiens) (UniProt Q03181). The test is described as above. The following applies: HEK293T PPARd-UAS-bla, beta-lactamase FRET ratio, 18 h; series mostly up to 76.7 µM. The method, boiled down: as §1
Peroxisome proliferator-activated receptor delta (Homo sapiens), sequence (Q03181 whole entry, looked up): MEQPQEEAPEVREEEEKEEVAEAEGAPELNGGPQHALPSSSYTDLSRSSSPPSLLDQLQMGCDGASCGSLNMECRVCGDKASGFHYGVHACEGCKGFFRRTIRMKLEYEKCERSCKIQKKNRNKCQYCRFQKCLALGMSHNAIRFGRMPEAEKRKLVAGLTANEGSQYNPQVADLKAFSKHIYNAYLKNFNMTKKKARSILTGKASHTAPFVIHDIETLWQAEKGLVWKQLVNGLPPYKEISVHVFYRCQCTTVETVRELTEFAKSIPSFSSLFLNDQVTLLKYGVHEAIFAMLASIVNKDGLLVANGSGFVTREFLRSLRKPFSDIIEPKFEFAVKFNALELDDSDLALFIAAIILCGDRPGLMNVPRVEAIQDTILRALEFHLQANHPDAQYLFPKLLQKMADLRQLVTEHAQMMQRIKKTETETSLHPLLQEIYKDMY
For test [4], the target named is Peroxisome proliferator-activated receptor gamma (Homo sapiens) (UniProt P37231). Nature of the test: qHTS assay for small molecule agonists of peroxisome proliferator-activated receptor gamma signaling (AID 588536; active = well fitted curve in the direction sought with a large enough effect in the signal ratio, with a control signal flat, not every such curve was filed as active; the % refers to the signal ratio;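 note: 0% = DMSO basal wells and 100% = rosiglitazone at 2 µM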). The following applies: HEK293 PPARg-UAS-bla, beta-lactamase ratio, 16 h, percent of rosiglitazone response, DMSO as zero; series mostly up to 76.7 µM. The method, boiled down: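 PPAR-gamma-UAS-bla HEK293 cells in medium with 1% charcoal/dextran-treated FBS were exposed to compounds for 16 h at 37 C. Beta-lactamase activity was read with CCF4 substrate (405 nm excitation, 460/530 nm emission).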
Peroxisome proliferator-activated receptor gamma (Homo sapiens), sequence (P37231 whole entry, looked up): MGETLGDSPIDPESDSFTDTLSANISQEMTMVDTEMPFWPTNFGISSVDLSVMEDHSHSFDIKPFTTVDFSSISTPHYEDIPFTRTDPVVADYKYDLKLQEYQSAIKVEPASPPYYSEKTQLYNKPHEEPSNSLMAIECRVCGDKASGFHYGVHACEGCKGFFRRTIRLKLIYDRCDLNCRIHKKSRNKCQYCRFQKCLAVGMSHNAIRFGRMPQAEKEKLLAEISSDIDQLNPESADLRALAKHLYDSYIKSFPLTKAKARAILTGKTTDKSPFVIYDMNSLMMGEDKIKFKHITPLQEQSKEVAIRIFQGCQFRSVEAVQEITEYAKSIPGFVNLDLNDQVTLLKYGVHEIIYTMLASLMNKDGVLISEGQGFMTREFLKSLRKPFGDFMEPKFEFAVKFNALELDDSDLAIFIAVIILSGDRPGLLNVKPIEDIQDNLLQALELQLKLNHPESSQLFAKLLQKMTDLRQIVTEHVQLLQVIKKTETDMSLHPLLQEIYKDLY

For test [5], the target named is Vitamin D3 receptor (Homo sapiens) (UniProt P11473). Nature of the test: qHTS assay for small molecule antagonists of vitamin D receptor signaling (AID 588541; calls by dose curve; note: potency is the fitted concentration of half-maximal effect). The note with it: HEK293T VDR-UAS-bla, beta-lactamase ratio, antagonist mode; series mostly up to 76.7 µM. The method, boiled down:
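VDR-UAS-bla HEK293T cells (2000/well, 2% charcoal-stripped FBS) were treated with titrated compounds plus 1-alpha,25-dihydroxyvitamin D3 (50 nM or 3 nM final) for 16 h at 37 C. CCF4 beta-lactamase fluorescence was read; Hill fits gave IC50.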

For test [6] the target is unchanged. The test can be described thus: qHTS assay for small molecule agonists of vitamin D receptor signaling (AID 588543; calls by dose curve;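 note: 0% = DMSO basal and 100% = reference agonist control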). The following applies: HEK293T VDR-UAS-bla, beta-lactamase ratio, 16 h; series mostly up to 76.8 µM. The method, boiled down:
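qHTS in agonist mode: compound titrations stimulate a VDR-driven β-lactamase reporter in HEK293T cells over 16 h at 37 °C. Response normalized to 50 nM 1α,25-dihydroxyvitamin D3 = 100%, DMSO = 0%; Hill fitting gives EC50 and maximal response.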

Test [7] concerns the target Thyroid hormone receptor beta (Homo sapiens) (UniProt P10828). Nature of the test: qHTS assay for small molecule agonists of thyroid hormone receptor beta signaling (AID 588545; calls by dose curve;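 note: 0% = DMSO only and 100% = 10 nM T3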). The following applies: TR-UAS-bla GripTite HEK 293, beta-lactamase ratio, agonist mode, 18 h; series mostly up to 76.7 µM. The method, boiled down:
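Compounds were tested as agonists in TR-UAS-bla-GripTite HEK 293 cells. After 18 hrs at 37 C, CCF4 substrate was added and fluorescence read after 2 hrs at room temperature.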

A short description of test [8]: qHTS assay for small molecule antagonists of retinoid X receptor alpha signaling (AID 588546; active = well fitted inhibition curve with a large enough effect in the signal ratio, with a control signal flat, not every such curve was filed as active; the % refers to the signal ratio;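 note: cells stimulated with 9-cis-retinoic acid as agonist; % is set by controls: 0 for no effect and ±100 for the full control effect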). The note with it: HEK293T RXRa-UAS-bla, beta-lactamase ratio, antagonist mode; measured here: W530 green channel, cytotoxicity proxy. The method, boiled down: (§2)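 Beta-lactamase reporter inhibition, read as CCF4 fluorescence ratio (ex 405, em 460/530 nm) after 2 h at RT. HEK293T UAS-bla cells, 2500/well, were stimulated with 9-cis-RA at 500 or 100 nM final alongside test compound for 18 h at 37 C.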

For test [9], the target named is Retinoic acid receptor RXR-alpha (Homo sapiens) (UniProt P19793). The test is described as above. The note with it: HEK293T RXRa-UAS-bla, beta-lactamase ratio, antagonist mode. The method, boiled down: as §2
Retinoic acid receptor RXR-alpha (Homo sapiens), sequence (P19793 whole entry, looked up): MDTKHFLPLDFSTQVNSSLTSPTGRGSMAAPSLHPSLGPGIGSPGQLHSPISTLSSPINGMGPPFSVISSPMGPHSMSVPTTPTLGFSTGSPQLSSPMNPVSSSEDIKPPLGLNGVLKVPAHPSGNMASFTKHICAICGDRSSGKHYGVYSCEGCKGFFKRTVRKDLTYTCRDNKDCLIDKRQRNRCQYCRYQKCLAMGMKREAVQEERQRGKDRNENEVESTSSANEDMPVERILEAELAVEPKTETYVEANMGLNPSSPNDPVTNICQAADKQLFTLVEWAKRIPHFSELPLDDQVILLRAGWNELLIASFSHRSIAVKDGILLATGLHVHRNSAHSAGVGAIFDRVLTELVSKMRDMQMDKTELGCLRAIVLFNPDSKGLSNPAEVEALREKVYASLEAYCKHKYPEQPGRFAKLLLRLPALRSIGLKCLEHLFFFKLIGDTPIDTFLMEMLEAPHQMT
Test [10] addresses Thyroid hormone receptor beta (Homo sapiens) (UniProt P10828). Nature of the test: qHTS assay for small molecule antagonists of thyroid hormone receptor beta signaling (AID 588547; active = well fitted inhibition curve with a large enough effect in the signal ratio, with a control signal flat, not every such curve was filed as active; the % refers to the signal ratio;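 note: cells stimulated with 0.4 nM T3 agonist during compound exposure; % is set by controls: 0 for no effect and ±100 for the full control effect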). The following applies: TR-UAS-bla HEK293, beta-lactamase ratio, antagonist mode, 18 h. The method, boiled down:
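TR-UAS-bla GripTite HEK293 cells in 2% charcoal/dextran FBS medium were preincubated 4 h at 37 C, given compound (0.59 nM to 92 uM) plus 0.4 nM T3 (final) for 18 h, then CCF4 for 2 h at RT; Hill fit gave IC50.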

Test [11] in a line: qHTS assay for small molecule activators of the p53 signaling pathway (AID 651743; active = well fitted activation curve with a large enough effect in the signal ratio, not every such curve was filed as active; the % refers to the signal ratio; note: % of control where 0% means no effect). The note with it: HCT-116 p53RE-bla, beta-lactamase FRET ratio, 16 h; activation: stronger effect = higher value. The method, boiled down: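 Cell-based beta-lactamase reporter (p53 response elements, HCT-116 background). After a 5-hour preincubation, cells received compound for 16 hours at 37 C; substrate development ran 2 hours at room temperature.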

Test [12] can be described thus: qHTS assay for environmental chemicals that activate the Aryl hydrocarbon Receptor (AhR) signaling pathway (AID 651777). Note: % of control where 0% means no effect; nearly all actives have a fitted effect of over 15% in size. The note with it: 1A2-DRE human hepatoma cells, luciferase, 24 h; activation: stronger effect = higher value. The method, boiled down: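 1A2-DRE human hepatoma reporter line; 1,200 cells/well; cmpd or DMSO 24 h, 37 C/5% CO2; One-Glo 30 min RT; luciferase lum.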

In test [13] the target is Peroxisome proliferator-activated receptor alpha (Homo sapiens) (UniProt Q07869). Nature of the test: qHTS assay for small molecule agonists of the peroxisome proliferator-activated receptor alpha (PPARalpha) signaling pathway (AID 651778). Note: % of control where 0% means no effect. The following applies: PathHunter PPARalpha complementation, chemiluminescence, 6 h; max response: stronger effect = higher value. The method, boiled down: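 Cells plated at 2,000/well and held overnight at 37 C, 5% CO2, then compound added by pin tool for 6 hr; after PathHunter detection reagent and 60 min at room temperature, chemiluminescence from enzyme complementation was read.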
Peroxisome proliferator-activated receptor alpha (Homo sapiens), sequence (Q07869 whole entry, looked up): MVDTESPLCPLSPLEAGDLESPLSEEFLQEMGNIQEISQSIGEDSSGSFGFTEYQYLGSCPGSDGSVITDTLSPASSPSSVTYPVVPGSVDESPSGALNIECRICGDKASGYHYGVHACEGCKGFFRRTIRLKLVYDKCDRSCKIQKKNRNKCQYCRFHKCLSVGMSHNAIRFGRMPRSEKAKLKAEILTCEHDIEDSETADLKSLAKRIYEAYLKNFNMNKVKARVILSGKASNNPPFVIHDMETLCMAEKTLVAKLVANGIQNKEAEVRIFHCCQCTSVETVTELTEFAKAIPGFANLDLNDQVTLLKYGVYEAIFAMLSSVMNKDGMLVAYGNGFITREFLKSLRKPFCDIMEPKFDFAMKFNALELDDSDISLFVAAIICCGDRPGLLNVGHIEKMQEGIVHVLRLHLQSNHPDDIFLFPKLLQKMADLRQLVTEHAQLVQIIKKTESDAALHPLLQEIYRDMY

Test [14] in a line: qHTS assay for small molecule agonists of the antioxidant response element (ARE) signaling pathway measured by Nrf2-dependant transcriptional activity (AID 720636; active = well fitted curve in the direction sought with a large enough effect in the repeat runs; an effect the other way counts as inactive or inconclusive; note: potency is the fitted concentration of half-maximal effect; for activation: % of control where 0% means no effect). The following applies: ARE-luc HepG2, Nrf2 luciferase reporter, 16 h; series mostly up to 92.4 µM. The method, boiled down: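 Cells: ARE-luc HepG2 with Nrf2-responsive luciferase. Medium contained 1% dialyzed FBS. Compound exposure lasted 16 hr at 37 C and 5% CO2, followed by ONE-Glo luciferase detection.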

Test [15] can be described thus: qHTS assay for small molecule agonists of the antioxidant response element (ARE) signaling pathway measured by Nrf2-dependant transcriptional activity - cell viability counter screen (AID 720653; active = well fitted curve in the direction sought with a large enough effect in the repeat runs; an effect the other way counts as inactive or inconclusive; note: % is set by controls: 0 for no effect and ±100 for the full control effect). The note with it: ARE-bla HepG2 viability, CellTiter-Glo ATP luminescence, 16 h; max response: stronger effect = lower value. The method, boiled down: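 ARE-bla HepG2 cells (2,000/well) rested 5 hrs at 37C/5% CO2, then exposed to compounds in DMSO for 16 hrs. Viability was read in the same wells as intracellular ATP by luminescence, 30 min at room temperature after reagent addition.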

Test [16] can be described thus: qHTS assay for cell viability of HEK293 cells (AID 743288). For max response: % is set by controls: 0 for no effect and ±100 for the full control effect. Note: nearly all actives have a fitted effect of over 50% in size. Note: potency is the fitted concentration of half-maximal effect. The note with it: ATP luminescence (CellTiter-Glo), 18 h; max response: stronger effect = lower value. The method, boiled down: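 The Tox21 protocol used parental HEK293 cells treated for 18 h at 37 C with compounds delivered by pintool; ATP-coupled luminescence after 30 min at room temperature gave viability.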

Test [17] in a line: qHTS assay for cell viability of the p53RE-bla HCT-116 cell line (AID 743292). Note: % is set by controls: 0 for no effect and ±100 for the full control effect; nearly all actives have a fitted effect of over 55% in size. The note with it: p53RE-bla HCT-116 viability, ATP luminescence, 16 h; series mostly up to 95 µM. The method, boiled down: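 HCT-116 p53RE-bla cells seeded 4,000/well; 5 h at 37 C; compound (DMSO) added; 16 h at 37 C; CellTiter-Glo added, 30 min RT; luminescence read.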
Test [18] concerns the target Nuclear receptor subfamily 1 group I member 2 (Rattus norvegicus) (UniProt Q9R1A7). The test can be described thus: qHTS assay for small molecule activators of the rat pregnane X receptor (rPXR) signaling pathway (AID 651751; call rule not given here; note: 0% is about no effect). The following applies: rPXR reporter cells, luciferase (One-Glo), 24 h.
The nature of test [19]: qHTS assay for small molecule activators of the human pregnane X receptor (PXR) signaling pathway (AID 720659; call rule not given here; note: 0% is about no effect). The following applies: DPX-2 HepG2 CYP3A4-luciferase, 24 h; series mostly up to 92.3 µM.
Test [20] can be described thus: qHTS assay for small molecule agonists of retinoid X receptor alpha signaling (AID 588544). The note with it: HEK293T RXRa-UAS-bla, beta-lactamase reporter, 18 h; 530 nm emission.

Nuclear receptor subfamily 1 group I member 2 (Rattus norvegicus), sequence (Q9R1A7 whole entry, looked up): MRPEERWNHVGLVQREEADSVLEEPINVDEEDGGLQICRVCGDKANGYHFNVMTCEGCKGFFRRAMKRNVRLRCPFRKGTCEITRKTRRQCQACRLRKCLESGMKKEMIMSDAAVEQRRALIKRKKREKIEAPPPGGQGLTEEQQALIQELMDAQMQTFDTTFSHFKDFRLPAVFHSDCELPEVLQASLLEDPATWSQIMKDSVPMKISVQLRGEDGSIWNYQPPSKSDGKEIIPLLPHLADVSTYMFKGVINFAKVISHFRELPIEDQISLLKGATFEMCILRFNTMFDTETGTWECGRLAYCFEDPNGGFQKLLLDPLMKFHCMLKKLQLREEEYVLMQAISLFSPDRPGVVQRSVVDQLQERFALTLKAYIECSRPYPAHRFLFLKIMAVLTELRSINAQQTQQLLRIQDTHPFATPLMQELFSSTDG
Thyroid hormone receptor beta (Homo sapiens), sequence (P10828 whole entry, looked up): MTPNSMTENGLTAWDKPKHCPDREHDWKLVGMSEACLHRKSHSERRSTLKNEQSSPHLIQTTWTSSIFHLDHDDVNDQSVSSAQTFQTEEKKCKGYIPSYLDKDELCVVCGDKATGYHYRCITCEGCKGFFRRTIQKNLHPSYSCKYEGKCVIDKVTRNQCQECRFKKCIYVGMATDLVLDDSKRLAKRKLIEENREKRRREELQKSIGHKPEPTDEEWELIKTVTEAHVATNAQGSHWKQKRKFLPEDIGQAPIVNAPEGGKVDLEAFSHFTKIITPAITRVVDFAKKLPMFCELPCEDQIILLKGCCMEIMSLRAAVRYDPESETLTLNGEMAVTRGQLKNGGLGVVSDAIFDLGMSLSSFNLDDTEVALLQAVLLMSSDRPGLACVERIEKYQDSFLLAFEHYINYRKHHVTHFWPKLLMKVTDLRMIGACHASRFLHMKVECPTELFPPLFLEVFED
Glucocorticoid receptor (Homo sapiens), sequence (P04150 whole entry, looked up): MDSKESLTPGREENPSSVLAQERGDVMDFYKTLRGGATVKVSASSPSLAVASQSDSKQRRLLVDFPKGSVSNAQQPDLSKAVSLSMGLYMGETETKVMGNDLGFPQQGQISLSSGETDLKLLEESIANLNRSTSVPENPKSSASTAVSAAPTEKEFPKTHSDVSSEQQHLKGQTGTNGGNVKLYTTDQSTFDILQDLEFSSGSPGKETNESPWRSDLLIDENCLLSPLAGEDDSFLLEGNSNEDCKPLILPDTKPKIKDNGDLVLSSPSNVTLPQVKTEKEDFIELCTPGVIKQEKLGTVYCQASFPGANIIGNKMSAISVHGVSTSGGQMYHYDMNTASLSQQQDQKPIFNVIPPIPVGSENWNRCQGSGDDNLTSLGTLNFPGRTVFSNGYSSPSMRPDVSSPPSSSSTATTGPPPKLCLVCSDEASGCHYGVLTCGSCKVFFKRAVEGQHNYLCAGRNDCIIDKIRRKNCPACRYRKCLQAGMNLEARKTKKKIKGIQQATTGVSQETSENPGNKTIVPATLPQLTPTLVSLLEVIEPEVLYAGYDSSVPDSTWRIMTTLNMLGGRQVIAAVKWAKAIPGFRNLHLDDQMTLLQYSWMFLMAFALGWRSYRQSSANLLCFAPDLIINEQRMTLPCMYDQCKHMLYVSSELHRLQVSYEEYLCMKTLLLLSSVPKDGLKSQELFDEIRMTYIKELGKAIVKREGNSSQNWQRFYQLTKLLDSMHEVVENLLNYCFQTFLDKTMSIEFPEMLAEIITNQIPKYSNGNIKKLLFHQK
Vitamin D3 receptor (Homo sapiens), sequence (P11473 whole entry, looked up): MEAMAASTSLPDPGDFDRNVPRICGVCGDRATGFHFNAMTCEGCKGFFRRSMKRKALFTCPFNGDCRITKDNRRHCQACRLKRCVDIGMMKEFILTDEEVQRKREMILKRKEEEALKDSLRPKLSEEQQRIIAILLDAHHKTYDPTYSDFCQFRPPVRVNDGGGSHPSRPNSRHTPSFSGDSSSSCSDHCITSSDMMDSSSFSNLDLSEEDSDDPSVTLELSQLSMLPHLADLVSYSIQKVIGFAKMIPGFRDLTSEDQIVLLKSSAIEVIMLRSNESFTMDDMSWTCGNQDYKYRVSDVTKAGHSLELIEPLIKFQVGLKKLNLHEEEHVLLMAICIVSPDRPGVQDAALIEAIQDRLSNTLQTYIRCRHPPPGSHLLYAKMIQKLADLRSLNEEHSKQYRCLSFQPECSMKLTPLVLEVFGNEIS

Consider `CS(C)=O`, for which the activation in test [1] is -5.87% (inactive); in [11] it was 1.22% (inactive); in test [12], 0.193% (inactive). Besides, the max response in test [2] is 23%; in test [8] it was -13.1%; in test [9] it was 10.4% (inactive); in [13] it was 0.892% (inactive); in test [15], 16.4% (inactive); in test [16] it was 1.99% (inactive). The max response in [18] was 2.97% (inactive). Further, the Potency entry in [3], in [5], in [7], in [14] and in test [17] was “inactive” in each case. Besides, the result in test [4], in test [6] and in [19] was inactive. In [10], the activity change % (negative = inhibition) was -25.7% (inactive).

Take `COC(=O)c1ccc(I)cc1S(=O)(=O)NC(=O)Nc1nc(C)nc(OC)n1`: the values for the activation in [1], in test [11] and in test [12] were 7.01% (inactive), -2.48% (inactive) and 2.67% (inactive), respectively. The outcome in test [4], in [6] and in [19] was inactive. Also, the Potency entry in test [5], in test [7], in test [14] and in test [17] was “inactive” in each case. In addition, the max response in [20] was -6.12%; in [8], -4.15%; in test [9], -12.1% (inactive); in test [13], -0.424% (inactive); in test [15], -4.44% (inactive); in test [16], -13.7% (inactive). The max response in test [18] was 3.28% (inactive). Moreover, the activity change % (negative = inhibition) in test [10] is -17% (inactive).

On to `CCC(O)OCCCOC` (centres undefined), for which the results for the activation in [1], in test [11] and in test [12] were -7.43% (inactive), -2.25% (inactive) and 0.32% (inactive), respectively. The max response is -0.797% in test [2]; -7.67% in [20]; -12.7% in [8]; 5.03% (inactive) in test [9]; -1.52% (inactive) in test [13]; 4.51% (inactive) in test [15]. The max response was -3.1% (inactive) in test [16] and 1.86% (inactive) in test [18]. The Potency result in [3], in test [5], in [7], in test [14] and in test [17] was “inactive” each time. Further, the outcome in test [4] and in test [19] was inactive. For the same compound, the activity change % (negative = inhibition) in test [10] was -6.47% (inactive).

For the compound `C=CC(=O)OCCOCC(CC)(COCCOC(=O)C=C)COCCOC(=O)C=C`, the values for the activation in [1], in test [11] and in [12] were -19.8% (inactive), 14.9% (inactive) and 5.29% (inactive), respectively. Further, the Potency in [5] was 28.2 µM (active); in test [14], 21.7 µM (active); in test [16], 39.8 µM (active). In addition, the max response in test [13] was -0.796% (inactive); in test [15], -10.9% (inactive). For the same compound, the call in [19] was inactive.

Turning to `CCCCCCC(O)CCCCCCCCCCC(=O)OC` (centres undefined), the activation was -20.2% (inactive) in test [1] and 0.349% (inactive) in test [11]. Also, the max response in [2] was 18.1%; in [20] it was -11.4%; in test [15], 9.9% (inactive); in test [16] it was -0.436% (inactive); in test [18], -2.07% (inactive). In addition, the Potency entry in [3], in [14] and in test [17] was “inactive” in each case. The outcome in test [6] and in [19] was inactive. The activity change % (negative = inhibition) in [10] was -2.76% (inactive).

Take `CCCCCOC(=O)COc1cc(N2C(=O)C3=C(CCCC3)C2=O)c(F)cc1Cl`: the activation is 3.85% (inactive) in test [1] and 0.703% (inactive) in test [12]. Further, the Potency entry in test [5] and in test [7] was “inactive” throughout. For the same compound, the outcome in test [6] and in test [19] was inactive. The activity change % (negative = inhibition) in [10] was 4.65% (inactive). The max response was 1.28% (inactive) in test [13], 8.37% (inactive) in test [15], 4.43% (inactive) in test [16] and 4.68% (inactive) in test [18].

For the origin of these results see PubChem BioAssay (NCATS).
